In PubChem BioAssay (EPA / NIEHS):
Calls of active or inactive are those of the source. How the source made its calls: active means hit-call score of the fitted dose curve at least 0.9, where 1 is the maximum; inactive means score below 0.9.

assay: ATG_CRE_CIS: Attagene CIS-FACTORIAL HepG2 Assay for human cAMP Responsive Element (CRE) binding protein 3 (AID 2282926); conditions: HepG2 CRE cis-reporter, Attagene multiplexed mRNA; actives raise or lower the signal
Method: ATG_CIS is a cell-based, multiplexed-readout assay that uses HepG2, a human liver cell line, with measurements taken at 24 hours after chemical dosing in a 24-well plate.ATG_CRE_CIS is one of 52 assay component(s) measured or calculated from the ATG_CIS assay. It is designed to make measurements of mRNA induction, a form of inducible reporter, as detected with fluorescence intensity signals by Reverse transcription polymerase chain reaction (RT-PCR) and Capillary electrophoresis technology.Data from the assay component ATG_CRE_CIS was analyzed into 1 assay endpoint. This assay endpoint, ATG_CRE_CIS, was analyzed with bidirectional fitting relative to DMSO as the negative control and baseline of activity. Using a type of inducible reporter, measures of mRNA for gain or loss-of-signal activity can be used to understand the reporter gene at the transcription factor-level as they relate to the gene CREB3. Furthermore, this assay endpoint can be referred to as a primary readout, because this assay has produced multiple assay endpoints where this one serves a reporter gene function. To generalize the intended target to other relatable targets, this assay endpoint is annotated to the dna binding intended target family, where the subfamily is basic leucine zipper.
Human liver HepG2 cells are transiently transfected with multiple reporter transcription units (MRTUs) in 6-well plates using FuGene 6 reagent (Roche; 3 ml FuGene/1 mg DNA). The MRTU constructs are regulated by a cis-regulating element (promoter). […] A major difference between the CIS and TRANS system is that in CIS activities of endogenous TFs are measured, whereas the TRANS assay evaluates changes in activities of exogenous, chimeric NR-Gal4 proteins. […] At the end of 24 hour incubation, total RNA was isolated using TriZol reagent (Invitrogen). The isolated RNA is then reverse-transcribed using oligo(dT) primer and Mo-MLV reverse transcriptase (Invitrogen) with DNAse I (Ambion) treatment for 30 min. The one-tenth of the produced cDNA was amplified by PCR using Taq DNA polymerase (Invitrogen) and two reporter sequence-specific primers. The PCR products were fluorescently labeled by primer extension with 6-arboxyfluorescein (6-FAM) 5'-labeled reporter sequence-specific primer (2 min at 95 C, 20 s at 68 C and 10 min at 72 C) and these products were digested with 5U of HpaI (New England Biolabs) for 2h at 37 C. The fragments were purified using Qiaquick PCR columns (Qiagen), analyzed on an ABI 3130xL genetic analyzer (Applied Biosystems) with peak positions identified by using a set of X-rhodamine (ROX)-labeled MapMarker1000 molecular weight standards (BioVentures). The raw capillary electrophoresis data was processed using Attagraph software (Attagene).

| Structure (SMILES) | AC50 | outcome |
| --- | --- | --- |
| CCc1nc(N)nc(N)c1-c1ccc(Cl)cc1 | 100 µM (active) | – |
| CC(C)(C)c1ccccc1 | – | inactive |
| O=C(Oc1ccccc1)c1cccc(C(=O)Oc2ccccc2)c1 | – | inactive |
| Cc1cc(Cc2ccc(N)c(C)c2)ccc1N | – | inactive |
| NC=O | – | inactive |
| CS(=O)(=O)c1ccc([C@@H](C[C@H]2CCC(=O)C2)C(=O)Nc2cnccn2)cc1Cl | – | inactive |
| CCCCc1nc2cccnc2n1Cc1ccc(-c2ccccc2-c2nnn[nH]2)cc1 | – | inactive |
| CC(C)COC(=O)CCCCC(=O)OCC(C)C | – | inactive |
| O=C1OC(c2ccc(O)cc2)(c2ccc(O)cc2)c2ccccc21 | 27.2 µM (active) | – |
| CN(C)C(=O)NC1(c2ccccc2)CCN(CC[C@@]2(c3ccc(F)c(F)c3)CN(C(=O)c3ccccc3)CCO2)CC1 | – | inactive |
| COC(=O)CCCC(=O)OC | – | inactive |
| CC(N)=O | – | inactive |
| COC(=O)CCC(=O)OC | – | inactive |
| C=CCc1ccc(OC)c(OC)c1 | – | inactive |
| CCCCCCC(CCCCCCCCCCC(=O)OCC(COC(C)=O)OC(C)=O)OC(C)=O (stereo not given) | – | inactive |
| Cn1cnc2c1c(=O)[nH]c(=O)n2C | – | inactive |
| CC(=O)O[C@]1(C(C)=O)CC[C@H]2[C@@H]3C=C(Cl)C4=CC(=O)[C@@H]5C[C@@H]5[C@]4(C)[C@H]3CC[C@@]21C | – | inactive |
| CN(C)CCCN1c2ccccc2Sc2ccc(Cl)cc21 | – | inactive |
| O=C(N[C@@H](c1ccccc1)[C@@H]1CCCCN1)c1cccc(C(F)(F)F)c1Cl | 25.4 µM (active) | – |
| NC(=Nc1ccccc1)Nc1ccccc1 | – | inactive |

| Structure (SMILES) | AC50 | outcome |
| --- | --- | --- |
| CC(C)OC(=O)C(C)(C)Oc1ccc(C(=O)c2ccc(Cl)cc2)cc1 | – | inactive |
| CCCCCCCC(=O)OC | – | inactive |
| CCCC(=O)O | 0.0135 µM (active) | – |
| CCOCCOCCO | – | inactive |
| CC1(C)C(=O)NC(=O)N1CO | – | inactive |
| OCC(CO)n1cnc(-c2ccc(F)cc2)c1-c1ccnc(Oc2ccccc2)n1 | – | inactive |
| CCCCOC(=O)CCCCC(=O)OCCCC | – | inactive |
| O=C(NS(=O)(=O)/C=C/c1cccs1)c1ccc(F)cc1Br | – | inactive |
| CN(C)C(=O)NC1(c2ccccc2)CCN(CCC[C@]2(c3ccc(Cl)c(Cl)c3)CCCN(C(=O)c3ccccc3)C2)CC1 | 4.22 µM (active) | – |
| O=C1O[C@H]([C@H](O)CO)C(O)=C1O | – | inactive |
| NCCOCCOCCN | – | inactive |
| C/C=C/c1ccc(OC)cc1 | – | inactive |
| CCCCC(CC)CO (stereo not given) | – | inactive |
| CO[C@@H]1COCC[C@@H]1N[C@@H]1CC[C@@](C(=O)N2CCc3ncc(C(F)(F)F)cc3C2)(C(C)C)C1 | – | inactive |
| CSc1ccc(Oc2ccc(S(N)(=O)=O)cc2CN(C)C)cc1C | – | inactive |
| CC(COCC(C)OC(=O)c1ccccc1)OC(=O)c1ccccc1 (stereo not given) | – | inactive |
| CCCCC(CC)COP(=O)(OCC(CC)CCCC)OCC(CC)CCCC (stereo not given) | – | inactive |
| O=[Si]=O | – | inactive |
| C#CC(O)C(CC)CCCC (stereo not given) | – | inactive |
| CCCCCCCCCCCCCCOS(=O)(=O)O | – | inactive |
